These results are taken from PubChem BioAssay.

Structures are written as SMILES. Results filed as inconclusive are left out. Active and inactive are the calls of the source. Cut-off not given; nearly all actives show IC50 up to about 30 µM.

The assay is described as follows: growth inhibition of DIPG cells – cell-based, MIPE5.0 library, qHTS (AID 1347068).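 On IC50: cells exposed to compound for 48 hours before viability readout.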 The conditions noted are these: SU-DIPG-XXV viability. A general note: qHTS replaces the single test concentration by a dilution series.
`CCN1C[C@]2(OC(=O)c3ccccc3NC(C)=O)CC[C@H](OC)[C@@]34[C@@H]2C[C@@H]([C@@H]13)[C@@]1(O)C[C@H](OC)[C@H]2C[C@@H]4[C@]1(O)[C@H]2OC`: the result was inactive. Consider `CCOc1ccccc1-n1c(C(C)N2CCN(C(=O)COc3ccc(Cl)cc3)CC2)nc2ccccc2c1=O` (stereo not given), for which the concentration for half-maximal inhibition (IC50) was 18.6 µM (active). Take `NC(=O)[C@@H](CC1CC1)[C@@H](CCC(F)(F)F)C(=O)N[C@H]1N=C(c2ccccc2)c2cccc(F)c2NC1=O`: the outcome was inactive. Take `CN[C@@H]1C[C@H]2O[C@@](C)([C@@H]1OC)n1c3ccccc3c3c4c(c5c6ccccc6n2c5c31)C(=O)NC4`: the IC50 was 0.833 µM (active).

Consider `C[C@]12CC[C@H]3[C@@H](CC[C@@]45O[C@@H]4C(O)=C(C#N)C[C@]35C)[C@@H]1CC[C@@H]2O`, for which the outcome was inactive. On to `Cn1c(/C=C/CO)c(CO)c2c1C(=O)C=C(N1CC1)C2=O`, for which the compound was called inactive. As for `CC1=C2C[C@H]3[C@@H](CC=C4C[C@@H](O)CC[C@@]43C)[C@@H]2CC[C@]12O[C@@H]1C[C@H](C)CN[C@H]1[C@H]2C`, the compound was called inactive. Take `O=c1[nH]c2ccc(Cl)cc2c(N[C@@H]2CN3CCC2CC3)c1-c1nc2ccccc2[nH]1`: the IC50 is 8.33 µM (active). Consider `O=C(Nc1ccncc1)C(=O)c1cn(Cc2ccc(Cl)cc2)c2ccccc12`, for which the half-maximal inhibitory concentration (IC50) was 0.372 µM (active).

As for `CN1[C@@H]2CC(O)C[C@H]1[C@@H]1O[C@@H]12` (stereo not given in full), the compound was called inactive. Turning to `Cc1[nH]ncc1-c1cc2nc([C@@H]3CC4CCN3CC4)[nH]c(=O)c2s1`, the IC50 was 23.5 µM (active). As to `O=C(O)CNC(=O)C1C(=O)N(C2CCCCC2)C(=O)N(C2CCCCC2)C1=O`, the compound was classed as inactive.

As to `COc1cc2c(cc1F)C(c1ccccc1Cl)=Nc1c(n[nH]c1C)N2`, the compound was called inactive.

With `C[C@]12Cc3cn[nH]c3C[C@@H]1CC[C@@H]1[C@@H]2CC[C@@]2(C)[C@H]1CC[C@]2(C)O`, the result was inactive. On the same count and under the same terms, as for `CN1C(=O)[C@@H](NC(=O)[C@H](CCC(F)(F)F)[C@H](CCC(F)(F)F)C(N)=O)N=C(c2ccccc2)c2ccccc21`, the entry is “inactive”. As for `Cc1ncc(OC[C@@]2(c3cccc(F)c3)C[C@H]2C(=O)Nc2ccc(F)cn2)c(C)n1`, the compound was called inactive.

Consider `CC1(C)CC[C@]2(NC(=O)C(C)(F)F)CC[C@]3(C)[C@H](C(=O)C=C4[C@@]5(C)C=C(C#N)C(=O)C(C)(C)[C@@H]5CC[C@]43C)[C@@H]2C1`, for which the IC50 was 11.8 µM (active). Consider `CC(=O)OC[C@H]1O[C@@H]([S-])[C@H](OC(C)=O)[C@@H](OC(C)=O)[C@@H]1OC(C)=O.CC[PH+](CC)CC.[Au]`, for which the concentration for half-maximal inhibition (IC50) was 2.63 µM (active).

As for `O=S(=O)(F)Cc1ccccc1`, the result was inactive. Turning to `C[C@@H]1CC[C@@]2(OC1)O[C@H]1C[C@H]3[C@@H]4CC=C5C[C@@H](O[C@@H]6O[C@H](CO)[C@@H](O[C@@H]7O[C@@H](C)[C@H](O)[C@@H](O)[C@H]7O)[C@H](O)[C@H]6O[C@@H]6O[C@@H](C)[C@H](O)[C@@H](O)[C@H]6O)CC[C@]5(C)[C@H]4CC[C@]3(C)[C@H]1[C@@H]2C`, the IC50 is 3.72 µM (active). As for `Cn1c(COP(=O)(NCCBr)NCCBr)cnc1[N+](=O)[O-]`, the result was inactive. In the case of `CC(=O)Nc1ccc(OC[C@](C)(O)C(=O)Nc2ccc([N+](=O)[O-])c(C(F)(F)F)c2)cc1`, the call was inactive.

Regarding `CN(C)c1cc2c(cc1Sc1nc3c(N)nccc3n1CCNCC(C)(C)C)OCO2`, the IC50 is 2.95 µM (active). In the case of `Cn1c(CCCCCCC(=O)NO)nc2cc(N(CCCl)CCCl)ccc21`, the call was inactive. For the compound `COc1ccc(N(C(=O)Oc2c(C)cccc2C)c2ccnc(Nc3ccc(N4CCN(C)CC4)cc3)n2)c(OC)c1`, the IC50 was 20.9 µM (active). For `O=C(CBr)N1CC([N+](=O)[O-])([N+](=O)[O-])C1`, the outcome was inactive.

On to `COC(=O)[C@@]12OC[C@]34[C@H]([C@@H](O)[C@@H]1O)[C@@]1(C)CC(=O)C(O)=C(C)[C@@H]1C[C@H]3OC(=O)[C@H](OC(=O)/C=C(\C)C(C)C)[C@@H]24`, for which the concentration for half-maximal inhibition (IC50) is 5.9 µM (active). On to `CC(N[C@H]1C[C@@H]1c1ccccc1)c1ccc2c(c1)OCCO2` (stereo not given in full), for which the compound was classed as inactive. On to `C[C@H]1[C@H](O)[C@@H](C)/C=C/C=C/CC/C=C/C=C/C=C/C=C/[C@H](O[C@@H]2O[C@H](C)[C@@H](O)[C@H](N)[C@@H]2O)C[C@@H]2O[C@](O)(C[C@@H](O)[C@H](O)CC[C@@H](O)C[C@@H](O)C[C@@H](O)CC(=O)O[C@H]1C)C[C@H](O)[C@H]2C(=O)O`, for which the result was inactive. With `CC(C)(C)c1cc(C=C(C#N)C#N)cc(Br)c1O`, the result was inactive.

As a reminder, the IC50 is the concentration that gives 50% inhibition.
